# This is one part of a sample in which hits are shown more often than they occur.
# Pf Dd2 inh – inhibitors of Plasmodium falciparum Dd2 growth; P. falciparum Dd2 growth, SYBR Green, 72 h; Potency, µM (doses to about 28.9 µM), without a hit: at the top dose activity, negative = inhibition, hits mostly inhibitors; 120,000 compounds, 4.3% hits; AID 1347417; active = well fitted inhibition curve with a large enough effect;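 also: plate controls were DMSO vehicle for no effect and reference drug for full effect; nearly all actives have a fitted effect of over 65% in size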
#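 Infected erythrocytes (Dd2, 0.3% parasitemia, 2.5% hematocrit final) are added to compound in RPMI-1640/Albumax II medium, grown 72 h at 37C in low oxygen, then lysed with saponin/Triton-X containing SYBR Green and read by fluorescence.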
# An asterisk follows results filed as active; i = inactive; ! = repeats disagree; [ ] = remark or other dose. Potency is read from the fitted curve at half-maximal effect.
SMILES,Pf Dd2 inh
CC(=O)Nc1ccc(CN2CCC3(CC2)COc2ccccc2NC3=O)cc1,-23%
CN1CCN(C[C@H]2CN3CC[C@H]2C[C@@H]3CNC(=O)Nc2ccccc2)CC1,21%[44.1 µM]
CCN(CC)C(=O)N1CCCC(Cc2ncc(C)n2Cc2ccc(F)cc2)C1 (centres undefined),3.5µM*
COc1ccc2nc(N(Cc3cccnc3)C(=O)COc3ccccc3)sc2c1,16%
O=C(c1ccn[nH]1)N1CCCCC1c1noc(COc2ccc(F)cc2)n1 (centres undefined),-22%
COC(=O)[C@@H]1C[C@H](NC(=O)c2cccc(-n3nnnc3C)c2)CN1C,-9%
O=C(c1c(OCC2CC2)cc(=O)n2c1CCOCC2)N1CCN(c2ncccn2)CC1,10%
Cc1noc(C)c1-c1cc2cc(CO)oc2c(NCc2cccc(F)c2)n1,i
Cc1ccc(-c2cccc(CN3C4CCC3CN(C(=O)c3ccncc3)C4)c2)c(C)c1,-21%
Cn1cnc(S(=O)(=O)N2CCC(Cc3ccc(C(N)=O)cc3)CC2)c1,1%
COc1ccccc1N1CCN(CC(O)COc2ccc(Cl)c(C)c2)CC1 (centres undefined),56%
Cc1noc(-c2cccn3c(CNC(=O)c4ccc(C(C)(C)C)cc4)nnc23)n1,-13%
O=C(N[C@@H]1CN(c2ncccn2)C[C@H]1CO)c1ccncc1,25%
Cc1ccc(NC(=O)C2CCC(CNS(=O)(=O)c3cccc4nsnc34)CC2)c(Cl)c1 (centres undefined),i
CC(=O)N1CCN(C(=O)C[C@@H]2C[C@@H](C(C)C)[C@H](CC#N)C=C2C)CC1,-10%[44.1 µM]
O=C(c1ccc(N2CCCC2=O)cc1)N1CCC2(CC1)OCCCC2O (centres undefined),-11%
Cc1ccc(C)c(N2CCN(CCCNC(=O)c3cnn(-c4ccccc4Cl)c3C3CCN(C(=O)OC(C)(C)C)CC3)CC2)c1,2.2µM*
CC(C)(C)OC(=O)N1CCC(c2c(C(=O)NCc3ccco3)cnn2-c2ccccc2)CC1,10µM*
O=c1n(-c2ccc(F)cc2F)nc2n1CCN(Cc1ccc(F)cc1)C2,i
Cc1cnc(C2CCOCC2)n1C1CCN(C(=O)Nc2ccc3c(c2)OCCO3)CC1,7.9µM*
COc1ccc(-c2ccc3c(c2)C(=O)N2CC[C@H](NC(=O)CSC)C[C@H]2C(=O)N3)cc1,i
Cc1ccccc1NC(=O)Cn1c(=O)n(Cc2ccccc2)c(=O)c2c(C)c(C)sc21,18%
N#Cc1cccc(NC(=O)Cn2nc3n(c2=O)CCCCC3)c1,0%
COc1ccccc1-c1nnc([C@H]2CCN(C3CCN(C)CC3)C2)o1,i
COc1ccc(CC(=O)N2Cc3ccccc3CC23CCCN(C(=O)CCCN)C3)cc1 (centres undefined),14%
SMILES,Pf Dd2 inh
CN(C)C[C@@H]1CN(S(C)(=O)=O)C[C@H]1NC(=O)C1(C)CCOCC1,75%
COc1ccc([C@@H]2CN(C(=O)Nc3ccc(C)cc3)[C@@H]3C4CCN(CC4)[C@@H]32)cc1,-10%
Cc1cccc(C(C(=O)N2CCN(CC(=O)NC(C)C)CC2)N(C)C)c1 (centres undefined),-23%
COc1ccc(C(=O)N2CCC3(CC2)C(=NC2CCCCC2)NC(=O)N3c2cc(F)cc(F)c2)cc1,-24%
C#CCNC(=O)CC[C@@H]1CNC(=O)[C@@H]2C[C@H](NC(=O)Nc3ccc(F)cc3F)CN12,-11%[44.1 µM]
OC1(CNCc2cccnc2-n2cncn2)CCNC1 (centres undefined),-9%
COc1ccc(-c2nc(CN3C(=O)CN=C(c4ccccc4Cl)c4cc(Cl)ccc43)c(C)o2)cc1OC,13µM*
CCOc1cc(=O)n2c(c1C(=O)Nc1ccc(C)c(F)c1)CCCC2,i
N#Cc1cccc(NC(=O)NC[C@H]2C[C@@H]3CCN2C[C@@H]3CN2CCSCC2)c1,-3%[44.1 µM]
CC(Oc1ccccc1)C(=O)N1CCN(C(=O)c2nnn3c2COC(c2ccccc2)C3)CC1 (centres undefined),-7%
C#C[C@H]1CN2CC[C@H]1C[C@@H]2CNS(=O)(=O)c1ccccc1,i
O=C1CC(c2ccccc2)N(C(=O)C2CC2)CCCN(C(=O)Nc2ccccc2)CCN1 (centres undefined),12%
O=C1CCN(C(=O)c2cccc3[nH]ccc23)CCCC(C(=O)NCc2ccccc2)CCN1 (centres undefined),i
Cn1nccc1CCC(=O)N[C@@H]1COCC[C@H]1Oc1ccc(CO)cc1,-9%
CN1C(=O)CCC2(CNC(=O)c3cnccn3)CCC=C12 (centres undefined),17%
COc1ccccc1-c1noc(-c2nc(-c3ccncc3)no2)n1,-8%
CNC(=O)[C@@H]1CN(Cc2ccc(Cl)c(F)c2)C[C@H]1CO,-27%
CCOc1ccc(CC(=O)NCCc2csc(-c3ccc(C)cc3)n2)cc1,10µM*
COc1cc(C(=O)NC(c2ccc(Cl)cc2)c2cc(Cl)c3cccnc3c2O)cc(OC)c1OC (centres undefined),2.8µM*
COCc1nc(-c2ccc(OC3CN(C(=O)c4cc(C)n(C)n4)C3)cc2)no1,7.9µM*
Cc1cnc(C2CC2)n1C1CCCNC1 (centres undefined),-7%
CCNC(=O)Nc1ccc(OCC(=O)N2CCCCC2)nc1,18%
CC[C@H]1CN2CC[C@H]1C[C@@H]2CNC(=O)c1ccc2ccccc2c1,i
CCS(=O)(=O)Nc1ccc(C2(C(=O)NCc3cccnc3)CCCCC2)cc1,-19%
Cc1nc(-c2ccccc2)cc([C@H]2CN3CC[C@H]2C[C@@H]3CNC(=O)C(C)(C)C)n1,-1%[44.1 µM]
SMILES,Pf Dd2 inh
CC(=O)N1CCn2cc(C(=O)NCc3ccc(Cl)nc3)nc2C1,12%
Cc1cc(C)n(CCCN(C)C(=O)C2CC3(CCNCC3)CN2)n1 (centres undefined),1%
COc1cc(SC)c(OC)cc1CN1CCC2(CC(=O)NC2=O)C1 (centres undefined),-13%
O=C(CN1C(=O)CNC1=O)N1CCCC(Nc2ccc3c(c2)OCO3)C1 (centres undefined),-2%
O=C(NC1CCCCC1)NC1CCc2nnc(C3CC3)n2CC1 (centres undefined),66%
Cc1nc(-c2ccco2)cc([C@H]2CN3CC[C@H]2C[C@@H]3CNS(C)(=O)=O)n1,i
O=C(Cn1c(=O)c2c(n1Cc1ccccc1)CN(Cc1ccccc1)CC2)Nc1cccc(F)c1,-9%
Cn1nc(-c2ccc(F)cc2)cc1[C@H]1CN2CC[C@H]1C[C@@H]2COC(=O)Nc1cccc(C(F)(F)F)c1,-19%
COc1ccccc1Cn1c(-c2ccc(Cl)cc2)nc(C)c(CCO)c1=O,-8%
Cc1nc2cccnc2n1CC1CCCN(C(=O)Nc2cccc(C(F)(F)F)c2)C1 (centres undefined),11µM*
O=C(NC1CCCCC1)C1CCCN(c2cnc3nccnc3c2)C1 (centres undefined),i
O=C(CN1C(=O)CC(c2ccccc2)=Nc2ccccc21)Nc1ccc(Br)cc1,10µM*
O=c1cc(-c2ccccc2)c2ccc3c(c2o1)CN(Cc1cccc(Cl)c1)CO3,0.63µM*
COc1ccc(CN2C(=O)[C@@H]3C[C@@H](O)CN3C3(CN(Cc4ccncc4)C3)C2=O)cc1,6%[44.1 µM]
Cc1cc(-c2nc3ccncc3[nH]2)c(C)[nH]1,20µM*!
CCOC(=O)c1c(C)sc(-c2c(-c3cccc(Cl)c3)[nH]c3c2c(=O)n(C)c(=O)n3C)c1O,146%
CCOc1ccc(CN2CCN(C3CCN(C(C)C)CC3)CC2CCO)cc1 (centres undefined),-5%
CC(=O)Nc1ccc(S(=O)(=O)N[C@H]2CO[C@H]3[C@@H]2OC[C@H]3OC(=O)Nc2cccc3ccccc23)cc1,i
O=C(O)[C@@H]1CN(S(=O)(=O)C2CC2)C[C@H]1c1ccccn1,7%

# Screening data as filed in PubChem BioAssay.
